Laboratory results as given in PMC5540273 (PLoS ONE, 2017).

How the values were obtained:
Conditions in all cases: concentration: 1 μM, replicates: in singlicate; n = 1
[1] = tested on: MAP4K3
[2] = tested on: MAP4K4
[3] = tested on: MAP4K5
[4] = tested on: MAPKAPK2
[5] = tested on: MAPKAPK5
[6] = tested on: MARK1
[7] = tested on: MARK2
[8] = tested on: MARK3
[9] = tested on: MARK4
[10] = tested on: MAST1
[11] = tested on: T1, MEK1
T1 construct: gene MAP2K1

[12] = tested on: T2, MEK2
T2 construct: gene MAP2K2

[13] = tested on: T3, MEK3
T3 construct: gene MAP2K3

[14] = tested on: T4, MEK4
T4 construct: gene MAP2K4

[15] = tested on: T5, MEK5
T5 construct: gene MAP2K5

[16] = tested on: T6, MEK6
T6 construct: gene MAP2K6

[17] = tested on: MELK
[18] = tested on: MERTK
[19] = tested on: MET
[20] = tested on: T7, MINK
T7 construct: gene MINK1
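Further: KINOMEscan kinase panel screen.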

| SMILES | %Inh [1] [%] | %Inh [2] [%] | %Inh [3] [%] | %Inh [4] [%] | %Inh [5] [%] | %Inh [6] [%] | %Inh [7] [%] | %Inh [8] [%] | %Inh [9] [%] | %Inh [10] [%] | %Inh [11] [%] | %Inh [12] [%] | %Inh [13] [%] | %Inh [14] [%] | %Inh [15] [%] | %Inh [16] [%] | %Inh [17] [%] | %Inh [18] [%] | %Inh [19] [%] | %Inh [20] [%] |
| --- | --- | --- | --- | --- | --- | --- | --- | --- | --- | --- | --- | --- | --- | --- | --- | --- | --- | --- | --- | --- |
| O=C(NCCCN1CCOCC1)c1cccc(Nc2nccc(Nc3ccc(Oc4ccccc4)cc3)n2)c1 [GW663929] | 0 | 6 | 0 | 0 | 0 | 0 | 19 | 8 | 0 | 0 | 71 | 77 | 7 | 21 | 100 | 11 | 10 | 0 | 0 | 18 |
| CCc1nc(-c2cccc(C)c2)c(-c2ccnc(NCc3ccccc3)c2)s1 | 0 | 12 | 0 | 0 | 0 | 0 | 1 | 0 | 0 | 0 | 0 | 1 | 0 | 9 | 1 | 6 | 0 | 0 | 0 | 2 |
| COc1ccc(Nc2ncc(C#N)c(Nc3ccccc3C(N)=O)n2)cc1N1CCN(C)CC1.Cl [GSK1558669] | 99.8 | 96.8 | 99.3 | 0 | 0 | 99.3 | 99.9 | 89 | 98.7 | 91.8 | 85 | 92.6 | 89 | 92.5 | 100 | 79 | 100 | 100 | 92 | 98.7 |
| O=C(c1ccc(-c2cc(-c3c[nH]nc3-c3ccccn3)ccn2)cc1)N1CCOCC1 [GW812171] | 0 | 0 | 0 | 0 | 0 | 5 | 21 | 17 | 11 | 18 | 31 | 46 | 38 | 14 | 42 | 14 | 0 | 12 | 0 | 40 |
| Cc1cn2c(=O)cc(N3CCOCC3)nc2n1Cc1cccc(Cl)c1Cl [GSK2334006] | 5 | 16 | 19 | 28 | 0 | 0 | 0 | 2 | 0 | 0 | 11 | 0 | 0 | 17 | 54 | 0 | 17 | 5 | 0 | 0 |
| COc1cc2c(cc1OC[C@@H](O)CO)ncc1c3ccc(C#N)cc3[nH]c21 | 20 | 27 | 3 | 0 | 0 | 0 | 10 | 0 | 0 | 62 | 45 | 42 | 0 | 0 | 99.9 | 0 | 31 | 0 | 0 | 91.9 |
| NS(=O)(=O)CCc1cccc(Nc2nccc(-c3c(-c4cccc(NC(=O)c5c(F)cccc5F)c4)nn4ccccc34)n2)c1 [GSK336735] | 65 | 76 | 95.8 | 23 | 0 | 13 | 0 | 6 | 26 | 0 | 82 | 76 | 12 | 36 | 99.7 | 47 | 24 | 87 | 83 | 62 |
| CCc1ccnc(/C=C/c2n[nH]c3cc(Sc4ccccc4C(=O)NC)ccc23)c1 | 0 | 0 | 3 | 0 | 0 | 27 | 4 | 3 | 21 | 0 | 0 | 10 | 0 | 0 | 62 | 9 | 6 | 0 | 0 | 34 |
| Cc1nnc(-c2ccc(C)c(-c3ccc(C(=O)Nc4ccc(NS(C)(=O)=O)cc4)cc3)c2)o1 [GW702865] | 0 | 0 | 0 | 11 | 0 | 0 | 0 | 0 | 10 | 21 | 8 | 7 | 0 | 0 | 18 | 0 | 10 | 0 | 12 | 19 |
| COc1ccc(COc2cc(-n3cnc4ccccc43)sc2C(N)=O)cc1 [GSK1024304] | 0 | 2 | 24 | 0 | 0 | 0 | 1 | 5 | 11 | 0 | 0 | 0 | 0 | 14 | 32 | 0 | 0 | 1 | 0 | 24 |
| C[C@@H](Oc1cc(-n2cnc3ccc(NC(=O)NC(C)(C)C)cc32)sc1C(N)=O)c1ccccc1Cl [GSK346294] | 0 | 2 | 0 | 12 | 0 | 1 | 0 | 0 | 9 | 0 | 0 | 0 | 0 | 14 | 18 | 0 | 21 | 8 | 0 | 4 |
| CN1c2ccc(CNc3ccc(F)cc3)cc2-c2c(cnn2C)S1(=O)=O | 8 | 0 | 0 | 0 | 0 | 3 | 0 | 0 | 11 | 0 | 11 | 18 | 13 | 22 | 31 | 0 | 0 | 0 | 0 | 26 |
